Reference: article PMC9574860, “Chemical Toolkit for PARK7: Potent, Selective, and High-Throughput” (Journal of Medicinal Chemistry, 2022)
Out of some 7,900 compounds screened, about 400 (5.1%) showed an effect of 50% or more. For the sample, strong results were picked, then their nearest neighbours and some compounds at random.

The compounds below were run against Parkinson's disease protein 7 (PARK7/DJ1) (human, UniProt Q99497) (assay: primary screen, percent inhibition; read as competition with a fluorescent probe by fluorescence polarization; higher = more effect of the substance). Conditions: 100 µM.
Parkinson's disease protein 7 (PARK7/DJ1), sequence (Q99497 whole entry, looked up, the tested form may be a part): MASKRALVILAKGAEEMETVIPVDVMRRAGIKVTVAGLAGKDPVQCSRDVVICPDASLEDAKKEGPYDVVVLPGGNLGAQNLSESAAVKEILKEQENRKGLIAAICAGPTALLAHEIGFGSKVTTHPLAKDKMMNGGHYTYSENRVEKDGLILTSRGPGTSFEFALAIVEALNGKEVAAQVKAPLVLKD
How it was run: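 Fluorescence-polarization probe displacement (JYQ-107, 20 nM final, 2 h) after 2 h preincubation of PARK7 (0.2 μM final) with each fragment at 100 μM final. Read-out ex/em 480/520 nm; remaining activity derived from FP signal loss relative to reference controls.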
`O=C(CCCl)Nc1ccc(F)cc1` showed an Inhibition % of 5.87%. Compound `Cc1nonc1C(=O)CCl` has an Inhibition % of 97.9%. With `C=CC(=O)N(Cc1nc(-c2cccnc2)no1)C(C)C` the Inhibition % was 22.6%. `O=C(CCl)N1CC=C(c2c[nH]c3ccccc23)CC1` showed an Inhibition % of 51.5%. `N#Cc1ncn(CC(=O)N(C2=CCCCC2)C2CC2)n1` showed an Inhibition % of 29.4%. Work on `COC(C)c1cccc(NC(=O)c2cccnc2S)c1` (centres unmarked) yielded an Inhibition % of 4.97%. In the case of `COc1cc(C)c(C)cc1S(=O)(=O)n1cccn1`, the Inhibition % was 6.67%. Work on `Cc1cc(S(N)(=O)=O)cc(NC(=O)CCl)c1C` yielded an Inhibition % of 2.37%. Compound `N[C@@H]1CCN(C(=O)C=Cc2cc3ccccc3o2)C1` has an Inhibition % of 18.2%. `O=C1OCCC1Sc1ncnc2ccsc12` (centres unmarked) was tested, and the Inhibition % was 3.13%. In the case of `N#Cc1cc(Cl)ccn1`, the Inhibition % was 52.6%. With `N#Cc1nc(-c2ccc(Cl)cc2Cl)oc1N` the Inhibition % was -2.51%. `CC(NC(=O)CCl)c1cccs1` (centres unmarked) was tested, and the Inhibition % was 9.37%. For `O=C(CCl)c1ccc(O)cc1O`, the Inhibition % was 81.9%. `N#Cc1nccnc1SC1CCCC1` gave an Inhibition % of 6.92%. `Cn1nccc1[C@@H]1OCC[C@H]1CN1CC=C(B(O)O)CC1` was tested, and the Inhibition % was 44.8%. Work on `Cc1[nH]c(C#N)cc1C(=O)O` yielded an Inhibition % of 6.7%. Work on `C=CC(=O)N1CCCC(n2ccnn2)CC1` (centres unmarked) yielded an Inhibition % of 11.9%. In the case of `CCN(C(=O)Cn1cnc(C#N)n1)C1=CCCCC1`, the Inhibition % was 6.47%. In the case of `O=C(CCl)Nc1cc(Cl)cc(Cl)c1`, the Inhibition % was 9.47%. Work on `CC(C)(C(=O)CCl)N1C(=O)c2ccccc2C1=O` yielded an Inhibition % of 5.76%. For `CC1CC1C(=O)N1CCOC(CS(=O)(=O)F)C1` (centres unmarked), the Inhibition % was 11.8%. Work on `O=C(O)c1coc(C(=O)CCl)c1` yielded an Inhibition % of 96.1%. For `C=C(C)c1nc(C#N)c(NCc2ccccc2)o1`, the Inhibition % was 9.08%. `Cc1ccc(NC(=O)CCl)cc1F` gave an Inhibition % of 48.3%. `Cc1nn(C)c(C)c1C1CCCN1C1CCOC1=O` (centres unmarked) gave an Inhibition % of 4.25%. `CC1CCN(C(=O)CCl)c2ccccc2S1` (centres unmarked) was tested, and the Inhibition % was 6.09%. For `CC(=O)Nc1ccc(OC(=O)N(C)C)cc1`, the Inhibition % was 10.8%. `Cc1cc(C(=O)CCl)c(C)[nH]1` gave an Inhibition % of 98.2%. For `C=CC(=O)N1CCN(C(=O)CC(F)(F)F)CC1`, the Inhibition % was 12.4%. For `O=C(CCl)c1ccc(N2CCOC2=O)cc1`, the Inhibition % was 24.5%. For `Cc1cc(Br)ccc1NC(=O)CCl`, the Inhibition % was 19.7%. For `COc1ccc(C(=O)NNC(=O)CCl)cc1`, the Inhibition % was -3.11%. Compound `Nc1cncc(S(=O)(=O)F)c1` has an Inhibition % of 95.6%. For `O=S(=O)(F)c1ccc(C(F)(F)F)nn1`, the Inhibition % was 8.52%. `CCCC(NC(=O)CCl)c1ccccc1` (centres unmarked) gave an Inhibition % of 14.5%. `Cc1ccc(C#N)nc1N1CCCOC(C)C1` (centres unmarked) gave an Inhibition % of 42.8%. `CSc1ccc(CN(C)C(=O)CCl)cc1` showed an Inhibition % of 14.4%. `CN(C(=O)CCl)C1CC1` was tested, and the Inhibition % was -0.367%. `Cc1ccc(CN(C)C(=O)CCl)o1` gave an Inhibition % of 40.8%. In the case of `CC(=O)NC(C)c1ccc(C(=O)CCl)cc1` (centres unmarked), the Inhibition % was 38.2%. In the case of `O=C(CCl)N1CCc2ccccc21`, the Inhibition % was -0.66%. `O=S(=O)(F)c1ccccc1C(F)(F)F` showed an Inhibition % of 11.3%. In the case of `CN(C(=O)CCl)C1CCCCC1`, the Inhibition % was 92.5%. Compound `C=CC(=O)Nc1ccc(Cl)cc1` has an Inhibition % of 5.59%. `Cc1nc(C#N)c(N2CCN(C(=O)CCl)CC2)o1` showed an Inhibition % of 38.4%. Work on `COc1ccc(CNC(=O)n2ccnc2)cc1OC` yielded an Inhibition % of 6.72%. In the case of `CC(C)N1CCN(c2oc(-c3ccco3)nc2C#N)CC1`, the Inhibition % was 10%. `CCC(=O)N1CCCC1C1CCCN1C1CCOC1=O` (centres unmarked) was tested, and the Inhibition % was 8.79%. `CC(C)CNc1oc(Cc2ccccc2)nc1C#N` was tested, and the Inhibition % was 6.85%. `NC(=O)C1CCCN(C(=O)CCl)C1` (centres unmarked) was tested, and the Inhibition % was 35.5%. For `CCOC(=O)c1ccc(NC(=O)CCl)cc1`, the Inhibition % was 56.5%. Work on `C=CC(=O)Nc1cccc(NC(C)=O)n1` yielded an Inhibition % of -0.654%. `N#CCCN(C(=O)CCl)c1cccc(Cl)c1` gave an Inhibition % of 29.3%. For `Cc1ccn(S(=O)(=O)c2ccc(C(C)(C)C)cc2)n1`, the Inhibition % was 4.34%. Compound `Cc1ccc(C)c(C(=O)Cn2cnc(C#N)n2)c1` has an Inhibition % of -2.83%. With `O=c1[nH]c(-c2ccc(S(=O)(=O)F)cc2)nc2ccccc12` the Inhibition % was 13%. Work on `CN(Cc1ccc(N(C)C)cc1)C(=O)CCl.Cl` yielded an Inhibition % of 71.3%. `COc1cc(NC(=O)CCl)c(Cl)cc1C(=O)O` showed an Inhibition % of 13.3%. For `Cc1cc(C(=O)Cn2cnc(C#N)n2)c(C)n1C(C)C`, the Inhibition % was 11.7%. Compound `N#Cc1ccnc2ccnn12` has an Inhibition % of 4.63%. In the case of `CC1(C)OB(c2cncc(F)c2)OC1(C)C`, the Inhibition % was 4.04%. `C=CC(=O)N1CCCN(Cc2nccn2C)CC1` gave an Inhibition % of 10.6%. In the case of `COC(=O)c1cccc(S(=O)(=O)F)n1`, the Inhibition % was 7.02%. Work on `CCCC(=O)Nc1ccc(C(=O)CCl)cc1` yielded an Inhibition % of 5.21%. `COc1cc(S(=O)(=O)F)ccc1O` was tested, and the Inhibition % was 17.3%. `N#Cc1nccn1Cc1ccc(F)cc1F` showed an Inhibition % of 68.3%. Compound `CC1CC(n2cnc3c2c(=O)n(C)c(=O)n3C)C(=O)O1` (centres unmarked) has an Inhibition % of 8.16%. In the case of `C=CC(=O)N1CCC(Oc2cccnc2N2CCCC2)C1` (centres unmarked), the Inhibition % was 13.2%. Compound `C=CC(=O)N1CCOC(C)(C(F)F)C1` (centres unmarked) has an Inhibition % of 7.7%. Compound `O=C(c1cccs1)N1CCC(S(=O)(=O)F)CC1` has an Inhibition % of 10.8%. In the case of `O=C(CCl)N1CCCC2CCCCC21` (centres unmarked), the Inhibition % was 14.1%. `N#Cc1nc(N2CCCC(N3CCNC3=O)C2)ccc1Cl` (centres unmarked) showed an Inhibition % of 1.45%. Compound `N#Cc1cccc(OCC(F)(F)F)n1` has an Inhibition % of -0.809%. `Cc1ccc(C)c(Sc2ccc(NC(=O)CCl)cc2)c1` gave an Inhibition % of 37%. In the case of `CC(=O)c1ccc(S(=O)(=O)F)cc1`, the Inhibition % was 34.9%. For `C=CC(=O)Nc1c(C)nn(C(C)C)c1C`, the Inhibition % was 0.88%. `CN(Cc1ncnn1C)S(=O)(=O)C=Cc1ccccc1` showed an Inhibition % of 3.12%. `NC(=O)Nc1ccc(C(=O)CCl)cc1` gave an Inhibition % of 89.6%. `COc1ccc(NC(=O)C(C#N)=Cc2ccco2)cn1` showed an Inhibition % of 10.5%. For `CC1(C)OB(c2cc(-c3ccccc3)co2)OC1(C)C`, the Inhibition % was 85.9%. In the case of `Cc1cnc(=S)[nH]c1`, the Inhibition % was 8.44%. For `O=S(=O)(F)c1ccc(S(=O)(=O)NC2CCCC2O)cc1` (centres unmarked), the Inhibition % was 16.5%. `O=C(O)Cc1ccc(CS)cc1` showed an Inhibition % of 58.7%. Compound `Sc1ccc(-c2ccco2)nn1` has an Inhibition % of 57.3%. Compound `O=C(Cc1ccc2c(c1)CCO2)Nc1cccc(S(=O)(=O)F)c1` has an Inhibition % of 94.3%. With `C=CC(=O)NCc1nnc2n1CCCC2C(F)(F)F` (centres unmarked) the Inhibition % was 8.99%. With `O=C(CCl)C1CCOCC1` the Inhibition % was 99%. Compound `CC(C)c1nc(C(C)Nc2ccc(C#N)nc2)cs1` (centres unmarked) has an Inhibition % of 3.63%. With `O=[N+]([O-])c1ccccc1S(=O)(=O)F` the Inhibition % was 99.1%. `CS(=O)(=O)c1ccc(CNC(=O)CCl)cc1` showed an Inhibition % of 10.2%. Work on `CN(CC1COc2ccccc2O1)C(=O)CCl` (centres unmarked) yielded an Inhibition % of 96.7%. Work on `O=S(=O)(F)CCSc1nc2ccccc2o1` yielded an Inhibition % of 70.3%. `C=CC(=O)N(Cc1ccccc1)c1cnn(C)c1` was tested, and the Inhibition % was 29.9%. In the case of `CCn1ncc(C(=O)CCl)n1`, the Inhibition % was 87.8%. `Cl.ClCCc1nc2ccccc2[nH]1` showed an Inhibition % of 3.05%. For `CN(C)CCCn1c(S)nc2ccccc2c1=O`, the Inhibition % was 5.79%. Work on `O=C(NCCc1ccc(F)cc1)n1ccnc1` yielded an Inhibition % of 12.7%. In the case of `CC(C)CC(=O)Nc1ccc(C(=O)CCl)cc1`, the Inhibition % was 3.15%. `N#CC(=Cc1cccc(Cl)c1Cl)C(N)=O` was tested, and the Inhibition % was 8.01%. `CC1(C)OB(c2ccc(Cl)cc2)OC1(C)C` was tested, and the Inhibition % was 4.5%. Compound `CCCOc1cc(C)c(C)cc1S(=O)(=O)n1ccnc1C` has an Inhibition % of 8.09%. For `CC1CC1C(=O)N1CCC(S(=O)(=O)F)C1` (centres unmarked), the Inhibition % was 36.5%. In the case of `Nc1ccccc1S(=O)(=O)F`, the Inhibition % was 44.7%. Compound `Cc1cc(F)ccc1OS(=O)(=O)c1cnn(C)c1` has an Inhibition % of 9.05%. `CN(C(=O)CCCl)c1ccccc1` gave an Inhibition % of 9.16%. Work on `C=CC(=O)Nc1ccc(Br)cc1` yielded an Inhibition % of 6.59%. For `Nc1cccnc1S`, the Inhibition % was 101%. `N#Cc1ccc(NC(=O)CCl)cc1Cl` was tested, and the Inhibition % was 29.1%. For `C=CC(=O)Nc1ccc2c(c1)CCC2`, the Inhibition % was 7.23%. Compound `O=C(CCCl)Nc1ccc2c(c1)OCO2` has an Inhibition % of 13.1%. `CN(Cc1ccc(Cl)c(Cl)c1)C(=O)CCl` was tested, and the Inhibition % was 43.3%. `O=C(CN1C(=O)CCC1=O)Nc1cccc(Cl)c1` gave an Inhibition % of 7.52%. `C=CC(=O)N1CCC(S(=O)(=O)NC(C)C)C1` (centres unmarked) showed an Inhibition % of 7.14%. For `C=CC(=O)NCCc1cscn1`, the Inhibition % was 5.76%. For `CC(c1ccc(F)cc1)N(C)C(=O)Cn1cnc(C#N)n1` (centres unmarked), the Inhibition % was 11.3%. `C=CC(=O)NCC1CCC2(CCC2)CO1` (centres unmarked) gave an Inhibition % of 5.32%. In the case of `N#Cc1c(Cl)nc2sccn12`, the Inhibition % was 4.22%. Compound `CC1CC1C(=O)N1CCCC(CS(=O)(=O)F)C1` (centres unmarked) has an Inhibition % of 71.5%. Work on `O=C(CCl)c1ccc(F)cc1` yielded an Inhibition % of 32.3%. For `COc1ccccc1COCC1CO1` (centres unmarked), the Inhibition % was 4.72%. `CC1(C)[C@@H](Nc2cnc(C#N)cn2)[C@@H]1c1ccccc1` (racemic) showed an Inhibition % of 10.2%. Work on `CCN(c1ccc(C(F)(F)F)c(C#N)n1)C1CCOC1` (centres unmarked) yielded an Inhibition % of 8.44%. For `CCN(CC)CCn1c(S)nc2ccccc2c1=O`, the Inhibition % was 4.52%. `C=CC(=O)NCCC(=O)N1c2ccccc2CCC1C` (centres unmarked) gave an Inhibition % of 5.89%. `Cc1cc(OC(F)F)ccc1B1OC(C)(C)C(C)(C)O1` was tested, and the Inhibition % was 3.76%. With `COc1ccc(OC)c(C(=O)CCl)c1` the Inhibition % was 11.8%. In the case of `N#Cc1nc(N2CC[C@H](O)C2)ccc1Cl`, the Inhibition % was 9.73%.
